According to PubChem BioAssay AID493201 (National Center for Advancing Translational Sciences (NCATS), 2011):
Records with an inconclusive call do not appear. Active and inactive are the calls of the source. The call rests on the fitted dose curve; in most records, active means well fitted activation curve with a large enough effect; inconclusive means small, poorly fitted or top-dose-only effect; inactive means no such curve, though single readings can be large or run the other way.

Assay: qHTS Assay for Identifying a Potential Treatment of Ataxia-Telangiectasia: Secondary assay (no NCS) hit validation;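 further: phosphorylated KAP1 signal as a proxy for ATM-like kinase activity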; on activation: 0% is about no effect
Conditions: A-T patient fibroblasts, AlphaLISA, no DNA damage added, 90 min; series mostly up to 76.9 µM; activation: at the top concentration
Summary of the method: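 Without NCS-induced DNA breaks, ATM-like activity scored as phospho-KAP1 AlphaLISA signal (pKAP1/total KAP1 bead pair) in ATM-null F2112 fibroblasts; compound series up to 76.7 uM final, 37C incubation, lysates read on AlphaScreen protocol.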
Potency means the concentration at half of the fitted maximal effect.

Compound | activation | Potency
Cc1ccc(NC(=O)CSc2nnc([C@H](C)NC(=O)OC(C)(C)C)o2)c(C)c1 | 28.8% (inactive) | 
O=C1NC(NS(=O)(=O)c2ccc(Cl)cc2)(C(F)(F)F)C(=O)N1CCc1ccccc1 (centres undefined) | -1.74% (inactive) | 
Cc1ccc(NC(=O)NC(=O)N(C(C)C)S(C)(=O)=O)nc1 | 11.3% (inactive) | 
CCc1nnc2n1N=C(c1cccc([N+](=O)[O-])c1)CS2 |  | 51.9 µM (active)
CCOc1ccc(C(=O)NC(=S)Nc2cccnc2)cc1[N+](=O)[O-] | 11.9% (inactive) | 
CC1=NOC2(C1)N(C)c1ccccc1C2(C)C (centres undefined) | 3.23% (inactive) | 
Cc1cc2c(c(=O)o1)C(CCC1CCCCC1)C(C#N)=C(N)O2 (centres undefined) | 10.2% (inactive) | 
Cc1ccc(C)c(-n2c(SCC(=O)NC(C(=O)O)C(C)C)nnc2-c2cccc(Cl)c2)c1 (centres undefined) |  | 46.3 µM (active)
Cc1ccc(C)c(-c2csc(Nc3ncccn3)n2)c1 | 27.8% (inactive) | 
O=C(/C(=C/c1ccc(Cl)cc1)c1nc2ccccc2[nH]1)c1cccs1 | -1.08% (inactive) | 
C/C(CCC1CC(C)OC1=O)=N\NC(N)=S (centres undefined) | -2.61% (inactive) | 
NC(=O)c1cc2ccccc2o/c1=N/NC(=O)c1cccc(F)c1 | -4.35% (inactive) | 
O=[N+]([O-])c1ccc(F)cc1F |  | 32.8 µM (active)
CC1=C/C(=C\C=C(C#N)C#N)N(C)c2ccccc21 | 15.1% (inactive) | 
Nc1ccc2ncccc2c1 | 3.23% (inactive) | 
CC(C)(C)n1nc2c(c1NC(=O)C1CC(=O)N(c3ccc(Cl)cc3)C1)CS(=O)(=O)C2 (centres undefined) | 2.15% (inactive) | 
COc1ccc(C2/C=C\CN(S(=O)(=O)c3ccc4ccccc4c3)CC(=O)N2Cc2ccc(F)cc2)cc1 (centres undefined) |  | 41.2 µM (active)

Compound | activation | Potency
Cc1ccc2c(c1)sc(=NC(=O)C1CC1)n2C | -1.08% (inactive) | 
COc1ccccc1-n1c(SCC(N)=O)nc2sc3c(c2c1=O)CCC3 | -2.61% (inactive) | 
OC1(CC#CCN2CCCCC2)c2ccccc2-c2ccccc21 | -14.4% (inactive) | 
COc1cccc(OC)c1C(=O)NC(=O)Nc1c(C)cccc1C | -1.74% (inactive) | 
CCS(=O)(=O)c1ccc(C(=O)Nc2ccccc2)c(Cl)c1Cl |  | 32.8 µM (active)
CCC(C)N1C(=S)SC(C)(C)C1N(O)C(=O)NC1CCCCC1 (centres undefined) | -0.848% (inactive) | 
CC(=O)NNC(=O)CN1C(=O)/C(=C/c2ccccc2)SC1=S | 4.35% (inactive) | 
O=C(O)CCCN1C(=O)/C(=C/C=C/c2ccco2)SC1=S | 3.23% (inactive) | 
COc1ccc(C2(C)CC(C)(C)Nc3ccccc32)cc1 (centres undefined) | -1.08% (inactive) | 
COc1ccc2c(c1)c(N=NC(N)=S)c(O)n2CC(=O)c1ccccc1 | 0% (inactive) | 
CN(C)c1ccc2nc3ccc(=[N+](C)C)cc-3sc2c1 |  | 14.6 µM (active)
COc1ccc(Cl)cc1NC(=O)C[n+]1cccc(C)c1 | -2.15% (inactive) | 
CCN(CC)CCNC(=O)CCc1c(C)nc2c(c(C)nn2-c2ccc(C)cc2)c1C | -2.54% (inactive) | 
CC(=O)/C(N=Nc1nc2c([nH]1)c(=O)n(C)c(=O)n2C)=C(\C)O | 0% (inactive) | 
CSc1nc(SCC(=O)O)c2c3c(sc2n1)COC(C)(C)C3 | 13.9% (inactive) | 
Clc1cccc(CN2CCC(Cc3ccccc3)CC2)c1 | 1.74% (inactive) | 
O=C(CSc1nnc(CNC(=O)c2ccccc2)o1)NCCc1ccccc1 | 22.6% (inactive) | 
